Shown are actives, neighbours in structure and some others; about 3.4% of the full set was active somewhere.
TEAD-YAP inh: TEAD-YAP interaction inhibition, primary screen, TEAD-YAP interaction inhibitor project, luminescence, HEK-TIYL cells | TEAD-Gal4/YAP UAS-luciferase luminescence | inhibition, % at 9.12 µM | 640,000 compounds, 1.4% hits; in the data active = inhibition above about 32%;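 note: 0% = median of test compound wells and 100% = reference inhibitor wells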
FBW7 act: FBW7 E3 ligase activators, primary screen, biochemical, AlphaScreen, human; AlphaScreen FBW7–phospho-cyclin E peptide binding, activator screen; normalized activity (activation), % at 26.1 µM; 650,000 compounds, 0.13% hits; AID 1259310, 2017; in the data active = normalized activity above about 1.9%;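 note: purified mutant Fbw7 with reduced substrate affinity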
GPR151 ag: activators of human GPR151, primary screen, cell-based, PathHunter beta-arrestin, luminescence; G-protein coupled receptor 151 (Homo sapiens), Q8TDV0; PathHunter beta-arrestin GPR151 cells; activation, % at 11.2 µM; 650,000 compounds, 1% hits; AID 1508602, 2020; in the data active = activation above about 4.9%;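 note: 0% = median of compound wells and 100% = cells with positive control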
MITF primary: MITF inhibitors, primary screen, biochemical, AlphaScreen, human; AID 1259374, 2018; 650,000 compounds, 0.91% hits; Microphthalmia-associated transcription factor (Homo sapiens), O75030; inhibition, % at 2.6 µM; AlphaScreen MITF homodimerization, bead proximity signal; in the data active = inhibition above about 50%;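 note: 0% = vehicle wells with protein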
GPR151 confirm: GPR151 activators, triplicate retest, confirmation, cell-based, PathHunter beta-arrestin, luminescence; shares compounds with GPR151 ag; GPR151 PathHunter beta-arrestin cells, 90 min; % of EA-reagent control over plate median; activation, % at 11.2 µM; 6,700 tested, under 10 active;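 active = mean percent activation across replicates above the confirmation screen cutoff of 4.91%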
GPR119 ag: GPR119 activators in beta-arrestin cells, counter-screen for GPR151 activator project, cell-based, PathHunter beta-arrestin, luminescence, triplicate; shares compounds with GPR151 ag; 90 min; 0 = compound-well median, 100 = enzyme-acceptor control; activation, % at 11.2 µM; 6,700 compounds, 0.3% hits; AID 1508611, 2020;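 active = mean percent activation in the counterscreen above 29.09%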;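 note: counterscreen on off-target GPR119 to flag nonselective hits from the GPR151 activator screen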
Target sequence (Q8TDV5 whole entry, looked up): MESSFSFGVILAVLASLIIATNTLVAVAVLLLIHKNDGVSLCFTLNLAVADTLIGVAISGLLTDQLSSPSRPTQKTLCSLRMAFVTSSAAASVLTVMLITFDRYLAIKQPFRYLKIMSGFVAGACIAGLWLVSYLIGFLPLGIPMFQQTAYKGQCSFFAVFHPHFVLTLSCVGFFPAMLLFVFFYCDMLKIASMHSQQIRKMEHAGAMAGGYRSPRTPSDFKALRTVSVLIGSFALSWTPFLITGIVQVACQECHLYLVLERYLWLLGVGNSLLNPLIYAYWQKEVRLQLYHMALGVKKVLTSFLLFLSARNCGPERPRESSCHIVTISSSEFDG
* marks the source's active call; other numbers are inactive results; x = not tested or not shown; ! = not active in a repeat.

SMILES	TEAD-YAP inh	FBW7 act	GPR151 ag	MITF primary	GPR151 confirm	GPR119 ag
Cc1cccc(-n2nnnc2SCC(=O)NN2C(=O)NC(C)(c3ccccc3)C2=O)c1 (stereo unspecified)	8	0	6.9*	-8	1	12
CN(C)CCN(C)C(=O)c1cc(-c2cn[nH]c2)ccc1NC(=O)C1COc2ccc(F)cc2C1 (stereo unspecified)	3	0	-1	15	x	x
CC(C)CC(c1nnnn1CC1CCCO1)N1CCN(c2ccc(F)cc2)CC1 (stereo unspecified)	12	0	1	1	x	x
CCN1C(=O)CC(Nc2ccc(N(C)C)cc2)C1=O (stereo unspecified)	6	0	0	25	x	x
CC(=O)O[C@H]1C(=O)[C@@]2(C)[C@H]([C@H](OC(=O)[14c]3[14cH][14cH][14cH][14cH][14cH]3)[C@]3(O)C[C@H](OC(=O)[C@H](O)[C@@H](NC(=O)c4ccccc4)c4ccccc4)C(C)=C1C3(C)C)[C@]1(OC(C)=O)CO[C@@H]1C[C@@H]2O	x	0	2	-31	x	x
CCCCNC(=O)Nc1nnc(-c2ccccc2)o1	-22	0	-1	-1	x	x
CC(C)Cc1nc(SCc2ccccc2F)c2c(=O)n(C)c(=O)n(C)c2n1	2	-1	2	2	x	x
Cc1ccc(Nc2nc(N3CCCC3)nc(N3CCCC3)n2)cc1	5	0	-1	8	x	x
COc1cc(OC)cc(-n2nc(C(=O)N3CCCCC3)c3ccccc3c2=O)c1	6	0	13*	10	0	0
O=C(NCc1ccccc1F)C1CN(c2nc3ccccc3s2)C1	-36	0	1	2	x	x
c1ccc(CN2CCC(N3CCN(C4CCCCCC4)CC3)CC2)cc1	-2	0	0	21	x	x
COc1cc(I)cc(CNc2ccc(F)cc2)c1O	-4	0	5.4*	10	0	6
N#Cc1ccc(S(=O)(=O)NCCc2ccncc2)cc1	1	0	5.2*	2	0	1
O=C(c1ccccc1)c1ccc(NC2CCS(=O)(=O)C2)c([N+](=O)[O-])c1 (stereo unspecified)	16	0	4	4	x	x
O=C(/C=C\Nc1ccc2c(c1)OCO2)c1cccc2ccccc12	-49	0	2	1	x	x
COc1ccc(-c2csc(NC(=O)c3ccc(S(=O)(=O)N4CCCC4)cc3)n2)c(OC)c1	6	0	5.5*	6	1	20
CCOC(CNC(=O)c1c[nH]c2ccc(S(=O)(=O)N3CCc4ccccc43)cc2c1=O)OCC	19	0	2	4	x	x
CC(=O)NC1(C2(NC(C)=O)C(=O)c3ccccc3C2=O)C(=O)c2ccccc2C1=O	19	0	1	3	x	x
COc1ccc(-c2noc(CNC(=O)C(Cl)(Cl)Cl)n2)cc1	-28	0	8.0*	-28	-1	-6
COc1ccc(-n2cc(-c3ccccc3)c3c(NCc4cccc(Cl)c4)ncnc32)cc1	-9	0	1	3	x	x
COc1cc(CN2CCN(S(=O)(=O)c3ccc(Cl)cc3)CC2)ccc1OCc1ccccc1	0	0	2	-17	x	x
COc1ccc(CSc2nnnn2C)cc1F	-8	0	5.5*	3	0	-7
c1csc(-c2[nH]ncc2CNC2CCCCC2)c1	3	0	5.1*	-3	-1	-16
COc1ccccc1C1N(c2cc(Cl)ccc2OC)C(=O)C2CCCN21 (stereo unspecified)	1	0	6.8*	4	-1	-8
Cc1nn(-c2ccccn2)c2c1C(=O)CC(C)(C)C2Br (stereo unspecified)	4	0	5.8*	16	-1	-8
SMILES	TEAD-YAP inh	FBW7 act	GPR151 ag	MITF primary	GPR151 confirm	GPR119 ag
CCOc1ccc(OCC)c(NC(=O)CCNc2c(N3CCCC3)c(=O)c2=O)c1	8	0	1	8	x	x
Cc1ccc(N(CC(O)Cn2nc(C)cc2C)S(=O)(=O)c2ccc([N+](=O)[O-])cc2)cc1 (stereo unspecified)	-10	0	4.9*	1	1	2
O=C(CCSc1ccccc1)N1CCC(Oc2nc3ccccc3s2)CC1	-10	0	1	-5	x	x
Cc1nccn1CCN(C)c1nc2nonc2nc1NCc1ccccc1	2	0	12*	7	0	2
O=C(Nc1ccccc1Cl)c1csc(-n2cccc2)n1	-50	0	5.7*	1	0	1
COc1ccc(/C=C(/C#N)C(N)=S)c(OC)c1	5	0	2	18	x	x
Cc1n[nH]c(C)c1-c1ccc2nc(C(N)Cc3ccccc3)[nH]c2c1 (stereo unspecified)	7	-1	-1	-2	x	x
O=C(NS(=O)(=O)c1ccccc1)c1cccc(Br)c1	1	0	5.9*	12	0	-18
COc1ccccc1NC(=O)CSc1nc2ccsc2c(=O)n1Cc1ccccc1	4	0	6.0*	0	1	10
CC1=C(C(=O)O)N2C(=O)[C@@H](NC(=O)C(N)C3=CCC=CC3)[C@H]2SC1 (stereo partly specified)	3	1	8.4*!	2	1	11
Cc1cc2c(cc1C)C(c1ccc(F)cc1)CC(=O)N2 (stereo unspecified)	0	0	2	-6	x	x
C=CCOc1ccc(/C=C2/C(=O)NC(=O)N(c3ccc(OCC)cc3)C2=O)cc1OCC	12	0	7.6*	10	1	6
CC1CCN(c2cc(NCCO)c3c4c(onc24)-c2ccccc2C3=O)CC1	5	0	-1	38	x	x
CCC(Sc1nnc2c3cc(Br)ccc3n(C)c2n1)C(=O)Nc1ccc(S(N)(=O)=O)cc1 (stereo unspecified)	-10	0	8.5*	3	0	10
NC(=O)c1ccccc1NC(=O)c1ncoc1-c1ccc2ccccc2c1	-22	0	1	-1	x	x
Cn1c2c(c(=O)n(C)c1=O)C(c1cccc(F)c1)C1=C(CC(C)(C)CC1=O)N2 (stereo unspecified)	-5	0	18*	5	1	9
CC(C)CCNC(=O)NC(=O)COC(=O)c1cc2ccccc2oc1=O	-4	0	12*	19	0	5
CCOc1cccc(/C=C2/SC(=S)N(CCC(=O)O)C2=O)c1	8	0	4.9*	1	0	-7
Cc1ccc(-n2c(SCc3cccc([N+](=O)[O-])c3)nc3[nH]ncc3c2=O)cc1Cl	16	0	4.9*	-4	0	-3
COC(=O)CN(C)S(=O)(=O)c1ccc(OC)c(C)c1	0	0	1	8	x	x
CCC(C)NCCOc1ccc([N+](=O)[O-])cc1 (stereo unspecified)	5	0	6.6*	-14	0	6
CCCCN(C)c1nnc(NC(=O)Nc2ccc(Cl)cc2)s1	-11	0	7.5*	5	1	1

High-throughput results deposited in PubChem by The Scripps Research Institute Molecular Screening Center.
